In the supplement of paper PMC7411054:
Structures can show the parent of a compound that is named as a salt.

Key:
Test in all cases: lowest phenotypically active concentration; higher = less potent
Details in all cases: treatment time: 24 h
[1] = tested on: A549-CANX-COX4
Procedure, shortened: (§1)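 Cells from fifteen gene-edited reporter lines (A549, HepG2 and WPMY1) were treated for 24 h at 0.3, 1, 3 or 9 µM and imaged live, four wells per condition. Features were normalised per well to solvent control wells. A condition deviated if ≥3 of 4 wells passed the 95th percentile of control Euclidean distances and was reproducible if its median replicate Pearson correlation beat the 95th percentile of non-replicates; phenotypic activity needed both.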

[2] = tested on: HepG2-CANX-COX4
Procedure, shortened: as §1

[3] = tested on: WPMY1-ACTB-RAB5A
Procedure, shortened: as §1

[4] = tested on: WPMY1-CANX-COX4
Procedure, shortened: as §1

[5] = tested on: A549-ACTB-RAB5A
Procedure, shortened: as §1

[6] = tested on: A549-TP53BP1-CLTA
Procedure, shortened: as §1

[7] = tested on: A549-TUBA1B-RELA
Procedure, shortened: as §1

[8] = tested on: HepG2-ACTB-RAB5A
Procedure, shortened: as §1

[9] = tested on: HepG2-TP53BP1-CLTA
Procedure, shortened: as §1

[10] = tested on: WPMY1-TUBA1B-RELA
Procedure, shortened: as §1

| SMILES | lowest phenotypically active concentration [1] | lowest phenotypically active concentration [2] | lowest phenotypically active concentration [3] | lowest phenotypically active concentration [4] | lowest phenotypically active concentration [5] | lowest phenotypically active concentration [6] | lowest phenotypically active concentration [7] | lowest phenotypically active concentration [8] | lowest phenotypically active concentration [9] | lowest phenotypically active concentration [10] |
| --- | --- | --- | --- | --- | --- | --- | --- | --- | --- | --- |
| C[C@H](CCC(=O)O)C[C@H](C)C[C@H](C)C(=O)/C=C(\O)[C@H](C)C[C@H](C)C/C=C/[C@@H](C)[C@@H](O)[C@@H](C)[C@@H](O)C[C@@H]1CC[C@@](C)([C@H]2CC[C@@](C)([C@@H](C)O)O2)O1 [Ionomycin free acid] | 9 µM | 9 µM | 3 µM | 9 µM |  |  |  |  |  |  |
| O=C(Nc1ccncc1)C(=O)c1cn(Cc2ccc(Cl)cc2)c2ccccc12 [Indibulin] |  | ≤ 0.3 µM | ≤ 0.3 µM | 3 µM | ≤ 0.3 µM | 3 µM | ≤ 0.3 µM | 1 µM | 1 µM | ≤ 0.3 µM |
| C[C@@H]1CC[C@H]2[C@@H](C)C(=O)O[C@@H]3O[C@@]4(C)CC[C@@H]1[C@]32OO4 [Artemisinin] |  |  | ≤ 0.3 µM | ≤ 0.3 µM | 3 µM | 3 µM | ≤ 0.3 µM | 3 µM | 1 µM | ≤ 0.3 µM |
| CC[C@]12C=CCN3CC[C@]4(C(=C(C(=O)OC)C1)Nc1ccccc14)[C@@H]32 [Tabersonine dichlorhydrate] | 9 µM | 9 µM | 9 µM | 9 µM | 9 µM |  | 9 µM | 9 µM | 9 µM | 9 µM |
| CC(C)[C@@]1(NC(=O)[C@@H]2C[C@@H]3c4cccc5[nH]cc(c45)C[C@H]3N(C)C2)O[C@@]2(O)[C@@H]3CCCN3C(=O)[C@H](Cc3ccccc3)N2C1=O [Dihydroergocristine mesylate] | 9 µM | 9 µM | 9 µM | 9 µM | 9 µM | 9 µM | 9 µM | 3 µM | 9 µM | 9 µM |
| COc1ccc2c(c[n+](C)c3c4cc5c(cc4ccc23)OCO5)c1OC [Chelerythrine chloride] |  |  |  |  | 3 µM | 9 µM |  |  | 9 µM |  |
| COc1cc2c(c(OC)c1OC)-c1ccc(O)c(=O)cc1[C@@H](N)CC2 [Trimethylcolchicinic acid] | 9 µM | 9 µM |  |  | 9 µM | 9 µM | 9 µM |  |  |  |
| COc1cc2c(c(OC)c1OC)-c1ccc(OC)c(=O)cc1[C@@H](NC(C)=O)CC2 [colchicine] | ≤ 0.3 µM | ≤ 0.3 µM | ≤ 0.3 µM | ≤ 0.3 µM | ≤ 0.3 µM | ≤ 0.3 µM | 9 µM | ≤ 0.3 µM | ≤ 0.3 µM | ≤ 0.3 µM |
| C[C@@]12C(=O)OC(=O)[C@]1(C)[C@H]1CC[C@@H]2O1 [Cantharidin] | 3 µM | 9 µM | 3 µM | 9 µM | 3 µM | 3 µM |  | 3 µM | 9 µM | 3 µM |
| CN1C[C@H](C(=O)N[C@]2(C)O[C@@]3(O)[C@@H]4CCCN4C(=O)[C@H](Cc4ccccc4)N3C2=O)C=C2c3cccc4[nH]cc(c34)C[C@H]21 [ergotamine] | 3 µM | 3 µM | 3 µM | 3 µM | 9 µM | 3 µM | 3 µM | 9 µM | 3 µM | 3 µM |
| COc1ccc(N(C(=O)Oc2c(C)cccc2C)c2ccnc(Nc3ccc(N4CCN(C)CC4)cc3)n2)c(OC)c1 | 3 µM | 1 µM | 1 µM |  | 1 µM | 3 µM | 1 µM | ≤ 0.3 µM | 1 µM |  |
| N#CC(C#N)=NNc1ccc(OC(F)(F)F)cc1 | 9 µM | 9 µM | 3 µM | 3 µM | 9 µM | 9 µM | 3 µM | 9 µM | 9 µM | 9 µM |
| C/C=C(/C)C(=O)O[C@H]1C(C)=C2[C@H]([C@@H]1OC(=O)CCCCCCC)[C@@](C)(OC(C)=O)C[C@H](OC(=O)CCC)[C@@]1(O)[C@H]2OC(=O)[C@@]1(C)O [Thapsigargin] | ≤ 0.3 µM | ≤ 0.3 µM | ≤ 0.3 µM | ≤ 0.3 µM | ≤ 0.3 µM | ≤ 0.3 µM | ≤ 0.3 µM | ≤ 0.3 µM | ≤ 0.3 µM | ≤ 0.3 µM |
| CC[C@@H]1C=CC=CC[C@H](C)[C@@H](O)[C@](C)(O)C(=O)[C@H](C)[C@@H](O)[C@H](C)C(=O)[C@H](C)[C@@H](O)[C@H](C)C=CC(=O)O[C@H]2[C@@H](C)[C@@H](CC1)O[C@@]1(CC[C@@H](C)[C@@H](C[C@H](C)O)O1)[C@@H]2C [Oligomycin A] | ≤ 0.3 µM | ≤ 0.3 µM |  | 1 µM | ≤ 0.3 µM | ≤ 0.3 µM | ≤ 0.3 µM | ≤ 0.3 µM | ≤ 0.3 µM |  |
| CC[C@H]1CN2CCc3cc(OC)c(OC)cc3[C@@H]2C[C@@H]1C[C@H]1NCCc2cc(OC)c(OC)cc21 [emetine] | ≤ 0.3 µM | ≤ 0.3 µM | ≤ 0.3 µM | ≤ 0.3 µM | ≤ 0.3 µM | ≤ 0.3 µM | ≤ 0.3 µM | ≤ 0.3 µM | ≤ 0.3 µM | ≤ 0.3 µM |
| O=C(NCCN1CCC2(CC1)C(=O)NCN2c1cccc(F)c1)c1ccc(F)c(F)c1 [ML 298 hydrochloride] | 9 µM |  | 9 µM | 9 µM | 3 µM | 9 µM | 3 µM | 9 µM | 9 µM | 9 µM |
| COC1=CC(C)=C[C@@H](C)[C@@H](O)[C@@H](C)CC(C)=CC=C[C@H](OC)[C@@H]([C@@H](C)[C@@H](O)[C@H](C)[C@@]2(O)C[C@@H](O)[C@H](C)[C@@H](C(C)C)O2)OC1=O [Bafilomycin A1] | 9 µM | 3 µM | 1 µM | 3 µM | ≤ 0.3 µM | 3 µM | ≤ 0.3 µM | 3 µM | 9 µM | 3 µM |
| COc1ccc2c(c1)/C(=C/c1c[nH]cn1)C(=O)N2 | 1 µM | 1 µM | 3 µM | 1 µM | 1 µM | 1 µM | 1 µM | 1 µM | 1 µM | 1 µM |
| CN1C[C@H](C(=O)N[C@]2(C)O[C@@]3(O)[C@@H]4CCCN4C(=O)[C@H](Cc4ccccc4)N3C2=O)C[C@@H]2c3cccc4[nH]cc(c34)C[C@H]21.CN1C[C@H](C(=O)N[C@]2(C)O[C@@]3(O)[C@@H]4CCCN4C(=O)[C@H](Cc4ccccc4)N3C2=O)C[C@@H]2c3cccc4[nH]cc(c34)C[C@H]21 [dihydroergotamine] |  |  |  |  | 9 µM | 9 µM | 9 µM | 9 µM | 9 µM |  |
| C[C@@]1(CO)[C@H](O)CC[C@@]2(C)[C@H]1CC[C@H]1C[C@@H]3C[C@@]12CC[C@]3(O)CO [Aphidicolin] | ≤ 0.3 µM | ≤ 0.3 µM | ≤ 0.3 µM | ≤ 0.3 µM | ≤ 0.3 µM | ≤ 0.3 µM | ≤ 0.3 µM | ≤ 0.3 µM | ≤ 0.3 µM | ≤ 0.3 µM |
| CC(C)(N)Cc1ccccc1 [phentermine] | 9 µM |  |  |  |  | 3 µM |  | 9 µM |  |  |

| SMILES | lowest phenotypically active concentration [1] | lowest phenotypically active concentration [2] | lowest phenotypically active concentration [3] | lowest phenotypically active concentration [4] | lowest phenotypically active concentration [5] | lowest phenotypically active concentration [6] | lowest phenotypically active concentration [7] | lowest phenotypically active concentration [8] | lowest phenotypically active concentration [9] | lowest phenotypically active concentration [10] |
| --- | --- | --- | --- | --- | --- | --- | --- | --- | --- | --- |
| Cc1c(C(=O)Nc2cccc(C(F)(F)F)c2)cc(-c2ccccc2)n1CCCN1CCOCC1 |  |  |  |  | 9 µM |  |  |  |  |  |
| O=c1[nH]c2ccccc2n1C1CCN(CCCC(c2ccc(F)cc2)c2ccc(F)cc2)CC1 [pimozide] |  |  |  |  | 9 µM |  | 3 µM | 3 µM |  |  |
| C[C@]12CC[C@H]3[C@@H](CCC4=CC(=O)CC[C@@]43C)[C@@H]1CC[C@@H]2O [testosterone] |  | 3 µM |  |  |  |  |  |  |  |  |
| O=C1NC(=S)N(c2cccc(Br)c2)C(=O)/C1=C/c1ccco1 |  | 9 µM | 3 µM | 9 µM |  |  | 9 µM |  |  | 9 µM |
| O=C1C=C2C=C[C@@H]3C[C@@]2(O1)[C@H]1CCCCN31 [Securinine] |  |  |  |  |  |  |  |  |  | 9 µM |
| CN1C(=O)CN=C(c2ccccc2)c2cc(Cl)ccc21 [diazepam] |  |  |  |  |  |  |  | 9 µM |  |  |
| COc1cc2c(cc1O)C[C@H]1c3c(cc(O)c(OC)c3-2)CCN1C [Boldine] |  |  |  |  |  |  | 9 µM | 9 µM |  |  |
| C[C@H]1CC[C@@H]2N(C1)C[C@H]1[C@@H]3C[C@H]4[C@@H](CC(=O)[C@H]5C[C@@H](O)CC[C@@]54C)[C@@H]3CC[C@H]1[C@]2(C)O [Imperialine] |  |  | ≤ 0.3 µM | ≤ 0.3 µM |  |  |  |  |  |  |
| C[C@H]1CCCC=C[C@@H]2C[C@H](O)C[C@H]2[C@H](O)C=CC(=O)O1 [brefeldin-a] | ≤ 0.3 µM | ≤ 0.3 µM | ≤ 0.3 µM | ≤ 0.3 µM |  | ≤ 0.3 µM |  | ≤ 0.3 µM | ≤ 0.3 µM | ≤ 0.3 µM |
| C[C@H](N)Cc1ccccc1 [dextroamphetamine] |  |  |  |  | 3 µM |  | 3 µM |  |  |  |
| C[C@]12CC[C@H](O)C[C@H]1CC[C@@H]1[C@@H]2CC[C@]2(C)[C@@H](C3=CC(=O)OC3)CC[C@]12O [Digitoxigenin] | ≤ 0.3 µM | ≤ 0.3 µM | ≤ 0.3 µM | ≤ 0.3 µM |  | ≤ 0.3 µM |  | ≤ 0.3 µM | 1 µM | ≤ 0.3 µM |
| C=C(C)[C@H]1Cc2c(ccc3c2O[C@@H]2COc4cc(OC)c(OC)cc4[C@@H]2C3=O)O1 [Rotenone] | ≤ 0.3 µM | ≤ 0.3 µM | ≤ 0.3 µM | 1 µM |  | ≤ 0.3 µM |  | ≤ 0.3 µM | ≤ 0.3 µM | 1 µM |
| C[C@H]1C(=O)O[C@@H]2CCN3CC=C(COC(=O)[C@](C)(O)[C@]1(C)O)[C@H]23 [Monocrotaline] |  |  |  |  |  |  | 3 µM |  |  |  |
| C=C1C/C(=C\C)C(=O)O[C@@H]2CCN3CC=C(COC(=O)[C@]1(C)O)[C@H]23 [Seneciphylline] |  |  |  |  |  |  |  |  | 9 µM |  |
| Cc1sc2c(c1C)C(c1ccc(Cl)cc1)=N[C@H](CC(=O)OC(C)(C)C)c1nnc(C)n1-2 |  | 9 µM |  |  |  |  |  | 9 µM |  | 9 µM |
| Cc1c(C(=O)c2cccc3ccccc23)c2cccc3c2n1[C@H](CN1CCOCC1)CO3 [WIN 55,212-2 mesylate] |  |  | 9 µM | 9 µM |  |  |  |  |  |  |
| C[C@@H]1C[C@@H]([C@H](O)CC2CC(=O)NC(=O)C2)C(=O)[C@@H](C)C1 [Cycloheximide] | ≤ 0.3 µM | ≤ 0.3 µM | 1 µM | ≤ 0.3 µM |  | ≤ 0.3 µM |  | ≤ 0.3 µM | 3 µM | ≤ 0.3 µM |
| CCN(CC)CCN1C(=O)CN=C(c2ccccc2F)c2cc(Cl)ccc21 [flurazepam] |  | 1 µM |  |  |  |  |  |  |  |  |
| CC(C)C[C@H]1C(=O)N2CCC[C@H]2[C@]2(O)O[C@](NC(=O)[C@@H]3C=C4c5cccc6[nH]c(Br)c(c56)C[C@H]4N(C)C3)(C(C)C)C(=O)N12 [bromocriptine] |  | 9 µM |  |  |  | 9 µM |  | 9 µM | 9 µM |  |
| N[C@@H]1C[C@H]1c1cc(F)cc(F)c1OCc1ccccc1 |  |  | 9 µM |  |  |  |  |  |  |  |
| C[C@@H](CO)NC(=O)[C@@H]1C=C2c3cccc4[nH]cc(c34)C[C@H]2N(C)C1 [Ergobasine] |  |  |  | 9 µM |  | 9 µM |  |  |  |  |
